From PubChem BioAssay (NCATS)
Records with an inconclusive call do not appear. Where a call stands in place of a potency, no number is given. Calls of active or inactive are those of the source. The call rests on the fitted dose curve; in most records, active means well fitted inhibition curve with a large enough effect; inconclusive means small, poorly fitted or top-dose-only effect; inactive means flat fitted curve, though single readings scatter. Peptide text beside a SMILES is read from it.

Columns and labels:
Experiment in all cases: qHTS profiling for inhibitors of Plasmodium falciparum proliferation (AID 504749); further: nearly all actives have a fitted effect of over 60% in size
Conditions in all cases: P. falciparum in erythrocytes, SYBR Green DNA, 72 h; series mostly up to 28.7 µM
CP329 = system: CP329
Method in brief: (§1)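 SYBR Green fluorescence (ex 485 nm, em 535 nm) reports parasite DNA after 72 h compound exposure of infected red cells at 0.3% parasitemia, 2.5% hematocrit; signal normalized to 0.29 uM artemisinin and vehicle wells.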

CP335 = system: CP335
Method in brief: as §1

DFO2036 = system: DFO2036
Method in brief: as §1

DIV14 = system: DIV14
Method in brief: as §1

DIV17 = system: DIV17
Method in brief: as §1

DIV30 = system: DIV30
Method in brief: as §1

Dd2 = system: Dd2
Method in brief: as §1

ECU = system: ECU
Method in brief: as §1

FAB9 = system: FAB9
Method in brief: as §1

GB4 = system: GB4
Method in brief: as §1

HB3 = system: HB3
Method in brief: as §1

ICS = system: ICS
Method in brief: as §1

JCK = system: JCK
Method in brief: as §1

N140 = system: N140
Method in brief: as §1

P93_24 = system: P93_24
Method in brief: as §1

P94_40 = system: P94_40
Method in brief: as §1

PAD = system: PAD
Method in brief: as §1

PC15 = system: PC15
Method in brief: as §1

PC26 = system: PC26
Method in brief: as §1

PC49 = system: PC49
Method in brief: as §1
Potency means the concentration at half of the fitted maximal effect.

Structure (SMILES)	Potency (CP329)	Potency (CP335)	Potency (DFO2036)	Potency (DIV14)	Potency (DIV17)	Potency (DIV30)	Potency (Dd2)	Potency (ECU)	Potency (FAB9)	Potency (GB4)	Potency (HB3)	Potency (ICS)	Potency (JCK)	Potency (N140)	Potency (P93_24)	Potency (P94_40)	Potency (PAD)	Potency (PC15)	Potency (PC26)	Potency (PC49)
CCC(C)(Oc1ccc(C2(c3ccc(OC(C)(CC)C(=O)O)cc3)CCCCC2)cc1)C(=O)O (stereo unspecified)	inactive	inactive	inactive	inactive	inactive	inactive	inactive	inactive	inactive	inactive	inactive	inactive	inactive	inactive	inactive	inactive	inactive	inactive	inactive	inactive
COC(=O)[C@H](Cc1ccccc1)NC(=O)[C@@H](N)CC(=O)O (H-Asp-Phe-OMe)	inactive	inactive	inactive	inactive	inactive	inactive	inactive	inactive	inactive	inactive	inactive	inactive	inactive	inactive	inactive	inactive	inactive	inactive	inactive	inactive
CN(C)C(=O)COC(=O)Cc1ccc(OC(=O)c2ccc(N=C(N)N)cc2)cc1	inactive	inactive	inactive	inactive	inactive	inactive	–	inactive	inactive	inactive	inactive	inactive	inactive	inactive	inactive	inactive	inactive	inactive	inactive	inactive
C=CCc1cc(OC)c(O)c(C(=O)NCCO)c1	inactive	inactive	inactive	inactive	inactive	inactive	inactive	inactive	inactive	inactive	inactive	inactive	inactive	inactive	inactive	inactive	inactive	inactive	inactive	inactive
CC1(C)CCC(C)(C)c2cc(NC(=O)c3ccc(C(=O)O)cc3)ccc21	inactive	inactive	inactive	inactive	inactive	inactive	inactive	inactive	inactive	inactive	inactive	inactive	inactive	inactive	inactive	inactive	inactive	inactive	inactive	inactive
O=P(O)(O)C(O)(Cn1ccnc1)P(=O)(O)O	inactive	inactive	inactive	inactive	inactive	inactive	inactive	inactive	inactive	inactive	inactive	inactive	inactive	inactive	inactive	inactive	inactive	inactive	inactive	inactive
Cc1cc2c(s1)Nc1ccccc1N=C2N1CCN(C)CC1	inactive	inactive	inactive	inactive	inactive	inactive	inactive	inactive	inactive	–	inactive	inactive	inactive	inactive	inactive	inactive	inactive	inactive	–	inactive
O=C1c2ccccc2-c2n[nH]c3cccc1c23	inactive	–	inactive	inactive	inactive	inactive	inactive	inactive	inactive	–	inactive	–	inactive	inactive	inactive	inactive	inactive	inactive	–	inactive
Cc1c(C(=O)NN2CCCCC2)nn(-c2ccc(Cl)cc2Cl)c1-c1ccc(Cl)cc1	–	–	–	13.5 µM (active)	13.5 µM (active)	12 µM (active)	–	–	–	–	–	11.2 µM (active)	inactive	8.91 µM (active)	10 µM (active)	11.2 µM (active)	–	–	16.9 µM (active)	–
CCCCC(CC)COC(=O)C(C#N)=C(c1ccccc1)c1ccccc1 (stereo unspecified)	inactive	–	–	inactive	inactive	inactive	–	8.91 µM (active)	inactive	–	–	–	inactive	inactive	–	–	inactive	–	inactive	inactive
COCCCOc1ccnc(CS(=O)c2nc3ccccc3[nH]2)c1C (stereo unspecified)	inactive	inactive	inactive	–	–	inactive	–	inactive	inactive	inactive	inactive	–	inactive	inactive	–	inactive	–	inactive	19 µM (active)	inactive
N=C(N)c1ccc2cc(OC(=O)c3ccc(N=C(N)N)cc3)ccc2c1	–	–	–	7.57 µM (active)	–	–	–	–	–	5.36 µM (active)	–	7.08 µM (active)	inactive	–	–	–	inactive	–	–	–
O=C1CCc2ccc(OCCCCN3CCN(c4cccc(Cl)c4Cl)CC3)cc2N1	inactive	–	–	inactive	inactive	inactive	–	–	inactive	inactive	–	11.2 µM (active)	inactive	–	10 µM (active)	–	–	–	inactive	inactive
N=C(N=C(N)N)N1CCOCC1	–	inactive	inactive	inactive	inactive	inactive	inactive	inactive	inactive	inactive	inactive	inactive	inactive	inactive	inactive	inactive	inactive	inactive	inactive	inactive
CN(c1nccc(=O)[nH]1)C1CCN(c2nc3ccccc3n2Cc2ccc(F)cc2)CC1	inactive	inactive	inactive	–	–	–	–	–	inactive	–	inactive	10 µM (active)	inactive	–	inactive	–	inactive	–	–	inactive
O=c1oc2cc(O)ccc2s1	inactive	inactive	inactive	–	–	inactive	inactive	inactive	inactive	–	inactive	–	inactive	inactive	inactive	inactive	inactive	inactive	inactive	inactive
COc1ccc2cc([C@H](C)C(=O)O)ccc2c1	inactive	–	inactive	inactive	inactive	inactive	inactive	inactive	inactive	inactive	inactive	–	inactive	inactive	–	inactive	inactive	inactive	inactive	inactive
Cc1nc(Nc2ncc(C(=O)Nc3c(C)cccc3Cl)s2)cc(N2CCN(CCO)CC2)n1	inactive	inactive	inactive	–	13.5 µM (active)	13.5 µM (active)	–	–	inactive	15.1 µM (active)	–	7.08 µM (active)	inactive	14.1 µM (active)	–	–	–	–	–	–

Structure (SMILES)	Potency (CP329)	Potency (CP335)	Potency (DFO2036)	Potency (DIV14)	Potency (DIV17)	Potency (DIV30)	Potency (Dd2)	Potency (ECU)	Potency (FAB9)	Potency (GB4)	Potency (HB3)	Potency (ICS)	Potency (JCK)	Potency (N140)	Potency (P93_24)	Potency (P94_40)	Potency (PAD)	Potency (PC15)	Potency (PC26)	Potency (PC49)
CCc1nc(N)nc(N)c1-c1ccc(Cl)cc1	–	–	inactive	–	–	–	inactive	0.0501 µM (active)	0.0501 µM (active)	0.019 µM (active)	11.2 µM (active)	–	inactive	inactive	inactive	inactive	inactive	inactive	–	inactive
CCCCCCCCOc1ccccc1C(=O)Nc1ccc(C(=O)OCC[N+](C)(CC)CC)cc1	–	6.01 µM (active)	8.91 µM (active)	–	–	–	–	10 µM (active)	inactive	12 µM (active)	–	8.91 µM (active)	–	–	12.6 µM (active)	–	–	–	–	–
Cc1cc(=O)oc2cc(O)ccc12	inactive	–	–	inactive	inactive	inactive	–	–	inactive	inactive	–	–	2 µM (active)	–	inactive	inactive	inactive	1.12 µM (active)	–	–
Cc1cc(C2CCCCC2)n(O)c(=O)c1	–	–	–	–	–	–	inactive	–	3.55 µM (active)	6.42 µM (active)	–	3.55 µM (active)	–	–	3.16 µM (active)	–	–	3.16 µM (active)	–	inactive
Nc1nc(Cl)nc2c1ncn2[C@H]1C[C@H](O)[C@@H](CO)O1	–	–	inactive	–	–	–	inactive	inactive	inactive	–	inactive	inactive	inactive	inactive	inactive	inactive	inactive	inactive	–	inactive
CCCCN(CCCC)CCC(O)c1cc2c(Cl)cc(Cl)cc2c2cc(C(F)(F)F)ccc12 (stereo unspecified)	0.051 µM (active)	0.0081 µM (active)	0.0089 µM (active)	–	–	0.0102 µM (active)	0.0028 µM (active)	0.0079 µM (active)	0.0112 µM (active)	–	0.0063 µM (active)	0.0006 µM (active)	10 µM (active)	0.0032 µM (active)	0.0056 µM (active)	0.0032 µM (active)	0.0045 µM (active)	0.0089 µM (active)	0.0102 µM (active)	–
C=C(c1ccc(C(=O)O)cc1)c1cc2c(cc1C)C(C)(C)CCC2(C)C	inactive	–	inactive	–	inactive	inactive	–	inactive	inactive	inactive	–	8.91 µM (active)	inactive	inactive	inactive	inactive	inactive	inactive	inactive	inactive
CC1=C(C)C(=O)C(C(CCCCCC(=O)O)c2ccccc2)=C(C)C1=O (stereo unspecified)	inactive	inactive	inactive	–	–	–	inactive	inactive	inactive	–	inactive	inactive	inactive	–	inactive	inactive	inactive	inactive	–	inactive
O=C(OC1C[C@H]2CC[C@@H](C1)[N+]21CCCC1)C(O)(c1ccccc1)c1ccccc1 (stereo partly specified)	4.78 µM (active)	4.26 µM (active)	–	–	–	4.78 µM (active)	0.0891 µM (active)	5.01 µM (active)	–	4.26 µM (active)	–	–	inactive	–	2.24 µM (active)	4.47 µM (active)	–	inactive	–	inactive
Cc1ccc(NC(=O)c2ccc(CN3CCN(C)CC3)cc2)cc1Nc1nccc(-c2cccnc2)n1	–	–	–	15.1 µM (active)	15.1 µM (active)	12 µM (active)	10 µM (active)	8.91 µM (active)	–	15.1 µM (active)	–	11.2 µM (active)	–	8.91 µM (active)	10 µM (active)	11.2 µM (active)	10 µM (active)	–	15.1 µM (active)	–
CNC[C@H](O)c1ccc(O)c(O)c1	inactive	–	inactive	inactive	inactive	inactive	inactive	inactive	inactive	inactive	inactive	inactive	inactive	inactive	inactive	inactive	inactive	inactive	inactive	inactive
O=C(O)c1cn(-c2ccc(F)cc2)c2cc(N3CCNCC3)c(F)cc2c1=O	–	–	–	–	inactive	inactive	–	inactive	inactive	–	inactive	–	inactive	inactive	–	–	inactive	inactive	inactive	inactive
NNc1nncc2ccccc12	inactive	–	–	6.42 µM (active)	5.1 µM (active)	–	3.98 µM (active)	–	–	–	3.98 µM (active)	1.41 µM (active)	–	–	3.98 µM (active)	3.55 µM (active)	–	–	–	inactive
Cc1nc2n(c(=O)c1CCN1CCC(c3noc4cc(F)ccc34)CC1)CCCC2	inactive	–	inactive	–	inactive	inactive	inactive	inactive	inactive	inactive	inactive	12.6 µM (active)	inactive	inactive	inactive	inactive	inactive	inactive	inactive	inactive
CCC[C@@H]1C[C@@H](C(=O)N[C@@H]([C@H]2O[C@H](SC)[C@H](O)[C@@H](O)[C@H]2O)[C@@H](C)O)N(C)C1	–	–	–	–	–	–	0.0089 µM (active)	–	inactive	–	–	–	inactive	–	–	–	inactive	inactive	–	inactive
CC[C@]1(O)C[C@H]2CN(CCc3c([nH]c4ccccc34)[C@@](C(=O)OC)(c3cc4c(cc3OC)N(C=O)[C@H]3[C@@](O)(C(=O)OC)[C@H](OC(C)=O)[C@]5(CC)C=CCN6CC[C@]43[C@@H]65)C2)C1	–	–	1.78 µM (active)	–	–	3.38 µM (active)	0.199 µM (active)	–	–	–	0.447 µM (active)	0.1 µM (active)	–	3.55 µM (active)	–	3.16 µM (active)	–	inactive	–	inactive
CN1CCC(=C2c3ccccc3CCc3sccc32)CC1	inactive	–	–	4.78 µM (active)	4.26 µM (active)	–	5.01 µM (active)	inactive	inactive	6.01 µM (active)	–	8.91 µM (active)	–	–	–	–	–	–	–	8.91 µM (active)
